The source holds several records for some structures; these can differ, active in one and inactive in another. Activity calls are given as the source filed them. How the source made its calls: active means hit-call score of the fitted dose curve at least 0.9, where 1 is the maximum; inactive means score below 0.9.

What is called AC50 is the concentration at which the activity in the assay is half-maximal.

This assay is described as follows: CCTE_Shafer_MEA_acute_burst_percentage_std: CCTE's Neural Acute Assay for Standard Deviation of Burst Percentage, Shafer Lab (AID 2284018).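 Further: fitted in the negative direction so actives lower burst percentage SD.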 The protocol:
CCTE_Shafer_MEA_acute assay is conducted using Axion Biosystems 48 well microelectrode array (MEA) plates and Maestro recording system. Each well of the MEA plate contains a grid of 16 microelectrodes embedded in the culture surface. Electrically active cells, such as neurons, can be cultured over the electrodes, and electrical activity in these cells can be recorded extracellularly. The spontaneous firing of neurons is captured from each electrode on a microsecond timescale providing both temporally and spatially precise data. […] The CCTE_Shafer_MEA_acute assay uses primary cultures of rat cortical neurons. As these cultures mature over time, neural networks develop functional activity and form cohesive networks in which electrical activity can be highly coordinated. Baseline 40-minute recordings are made on days post-plating 13 or 15, followed by a secondary 40-minute recording after chemical exposure.CCTE_Shafer_MEA_acute_burst_percentage_std is a component of the CCTE_Shafer_MEA_acute assay. It measures the percentage of spikes (action potential firing) in a single-electrode burst (temporally-clustered groups of spikes) as the number of spikes in bursts divided by the total number of spikes during a recording in a microelectrode array (MEA) using Axion Biosystems Maestro 768 channel amplifier with the AxIS adaptive spike detector. The standard deviation of the burst percentages across electrodes is calculated to report a well-level value. The recordings before and after chemical treatment are used to calculate a percent change in the standard deviation of the burst percentage in each well.Data from the assay component CCTE_Shafer_MEA_acute_burst_percentage_std was analyzed into 1 assay endpoint. This assay endpoint, CCTE_Shafer_MEA_acute_burst_percentage_std, was analyzed in the negative analysis fitting direction relative to DMSO as the negative control and baseline of activity. Using a type of functional reporter, gain or loss-of-signal activity can be used to understand electrical activity.
Spontaneous activity in the cortical cultures was recorded using an Axion Biosystems Maestro 768 channel amplifier and Axion Integrated Studios (AxIS) v1.8 (or later) software. The amplifier recorded from all channels simultaneously (gain = 1200 x; sampling rate = 12.5 kHz/channel): raw signals were filtered with a Butterworth band-pass filter (300-5000 Hz), which filters out slower local field potentials leaving only fast potentials, i.e., "spikes", arising from extracellular currents associated with action potentials (Pine 2006; Wheeler and Nam 2011). On-line spike detection of filtered signals was conducted with the AxIS adaptive spike detector, using a threshold of 8x the root mean squared (rms) noise on each channel. Any electrodes with rms noise levels greater than 5 uV were grounded (e.g., no data were recorded). Once grounded, an electrode was grounded for the duration of the experiment. All recordings were conducted at 37 C. Wells were deemed usable if on the day of the exposure >/= 10 electrodes were active (defined as >/= 5 spikes/min). On DIV 13 or 15, a minimum of three wells from one cortical culture preparation were treated with each compound (0.03-40 uM). Prior to recording baseline activity, each mwMEA plate was placed in the Maestro at 37 C and allowed to sit for 20 min while firing rates stabilized. Baseline activity (40 min) was recorded before the addition of each compound. An additional 40 min of spontaneous activity was recorded in the presence of each compound. Changes in network parameters relative to baseline were assessed following compound treatment.
For the compound `O=C(c1ccc(OCCN2CCCCC2)cc1)c1c(-c2ccc(O)cc2)sc2cc(O)ccc12`, the call was inactive.

As for `CC/C(=C(\c1ccccc1)c1ccc(OCCN(C)C)cc1)c1ccccc1`, the AC50 was 15.3 µM (active) and the call was inactive.

As to `c1ccc(OCCOc2ccccc2)cc1`, the outcome was inactive.

In the case of `CC(C)CCCC(C)(C)O`, the compound was called inactive.

With `N[C@@H](CCC(=O)O)C(=O)O`, the compound was classed as inactive.

With `CCCCN(CCO)CCO`, the compound was classed as inactive.

As to `CC(=O)c1ccc(C)cc1`, the compound was called inactive.

Consider `CCCCOCCOCCO`, for which the call was inactive.

Consider `CCn1cc(C(=O)O)c(=O)c2ccc(C)nc21`, for which the call was inactive.

For the compound `CC(C)(CO)CO`, the call was inactive.

For the compound `CCCO[Si](OCCC)(OCCC)OCCC`, the compound was classed as inactive.
